Experimental data as given in PubChem BioAssay.
Calls of active or inactive are those of the source.

Legend:
[1] = A549 cell viability effects, profiling panel, calcein-AM fluorescence, 48 h, basal (AID 1162); settings: higher = more signal
[2] = adipocyte viability effects, profiling panel, cell-based, 3T3-L1 adipocytes, calcein-AM fluorescence, 48 h, basal (AID 1163); settings: 3T3-L1 adipocytes viability, higher = more signal
[3] = HepG2 cell viability effects, profiling panel, calcein-AM fluorescence, 48 h, basal (AID 1164); settings: higher = more signal
[4] = MM1S cell viability effects, profiling panel, calcein-AM fluorescence, 48 h, basal (AID 1165); settings: higher = more signal;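 further: viability of MM1S multiple myeloma cells under basal unstimulated conditions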
[5] = basal RPMI8226 viability, no added stimulus, profiling panel, cell-based, calcein-AM fluorescence, 48 h, PK04 Diversity Set (AID 1166); settings: RPMI8226 myeloma viability, higher = more signal;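 further: cells grown under basal conditions without added stimulus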
[6] = basal HepG2 mitochondrial membrane potential changes, profiling panel, cell-based, JC-1 fluorescence, 24 h, 100 nL compound (AID 1167); settings: higher = more signal
[7] = basal 3T3-L1 adipocyte mitochondrial potential changes, profiling panel, cell-based, JC-1 fluorescence, 3T3-L1 adipocytes, 24 h, 100 nL compound (AID 1168); settings: JC-1 mitochondrial fluorescence, higher = more signal, called active from +8 up or from −8 down
[8] = basal RPMI8226 mitochondrial membrane potential changes, profiling panel, cell-based, JC-1 fluorescence, 24 h, 100 nL compound (AID 1169); settings: RPMI8226 myeloma, JC-1 mitochondrial potential fluorescence, higher = more signal
[9] = basal MM1S mitochondrial membrane potential changes, profiling panel, cell-based, JC-1 fluorescence, 24 h, 100 nL compound (AID 1170); settings: higher = more signal
[10] = A549 lung cancer cell viability effects, profiling panel, resazurin fluorescence, 24 h, PK04 Diversity Set (AID 1171); settings: higher = more signal, called active from +8 up or from −8 down
Further: test concentration not given here.

SMILES	z-score [1]	z-score [2]	z-score [3]	z-score [4]	z-score [5]	z-score [6]	z-score [7]	z-score [8]	z-score [9]	z-score [10]
NC(=O)NCC#Cc1ccc2c(c1)[C@]1(C(=O)N2)[C@H](C(=O)N2CCN(c3ncccn3)CC2)[C@H]2C(=O)O[C@H](c3ccccc3)[C@H](c3ccccc3)N2[C@@H]1c1ccc(O)cc1	0.348	-0.173	-0.388	-0.977	0.18	-1.99	-1.02 (inactive)	-0.315	0.247	-0.292 (inactive)
COc1ccc([Si](C)(C)[C@@H]2[C@@H](CC(=O)N(CCO)Cc3ccccc3)O[C@]3(C(=O)N(Cc4cccc(N5CCCCC5=O)c4)c4ccccc43)[C@H]2C)cc1	-1.2	0.579	-2.56	-1.43	-3.89	0.56	1.15 (inactive)	-0.654	-1.26	-1.6 (inactive)
CC(C)NC(=O)[C@@]1(c2ccc([N+](=O)[O-])cc2)CC(=O)N(C2CCCCC2)[C@@H]1c1ccc(CO)cc1	-0.68	-0.773	-0.297	-0.0629	-0.402	1.46	1.4 (inactive)	0.172	-0.123	1.38 (inactive)
O=C(c1ccccc1)N1C(=O)[C@]2(Cc3ccccc31)N=C(c1ccc(OCCCO)cc1)O[C@@H]2c1ccccc1	-1.84	0.736	-2.44	-3.55	-4.35	-2.26	-0.0262 (inactive)	-1.18	-2.17	-2.83 (inactive)
CCCC[C@@H]1C[C@H]1[C@@H](NC(=O)c1cccs1)c1ccccc1C(F)(F)F	0.11	-0.556	-0.305	-0.6	-1.72	-2.45	-1.22 (inactive)	-0.307	-1.24	-0.462 (inactive)
COCCOC(=O)N1C(=O)[C@@]2(c3cc(C#CC4(O)CCCCCC4)ccc31)[C@H](C(=O)N1CCc3cc(OC)c(OC)cc3C1)[C@H]1C(=O)O[C@H](c3ccccc3)[C@H](c3ccccc3)N1[C@@H]2c1ccc(OCCO)cc1	-0.111	0.172	-0.653	-1.83	-0.468	-0.32	0.354 (inactive)	-0.542	-1.39	-0.317 (inactive)
CCOc1cc(C(O)C2C=CC3C(=O)NC(=O)C3N2Nc2ccc(Cl)cc2Cl)ccc1O (stereo not given)	-1.33	-0.337	-0.672	-0.433	-0.236	-1.19	-1.05 (inactive)	-0.76	0.172	-0.873 (inactive)
CCCCNC(=O)c1ccc(C#CC(C)(C)C)c(OC(C)=O)c1	0.3	1.75	-0.835	0.13	-1.37	-0.75	-0.103 (inactive)	-0.284	-0.221	-0.654 (inactive)
CC1CC/C=C\[C@H]2OC34C=CCN(C(C)C)C(=O)[C@H]3N(CCO)C(=O)[C@@H]4C2C(=O)O1 (stereo not given in full)	0.649	0.668	-0.255	0.824	-1.11	0.813	0.691 (inactive)	0.021	1.65	-0.969 (inactive)
CCOC(=O)C[C@H]1[C@H](OC(=O)c2ccc(C(=O)c3ccccc3)cc2)[C@@H](NC(=O)c2ccc3ccccc3n2)c2cc(OCCCO)ccc2N1C(=O)Cc1ccc(OC)cc1	0.822	0.418	0.113	0.37	0.0914	0.546	0.295 (inactive)	-0.181	-0.14	0.0291 (inactive)
CCOC(=O)C1=C[C@@H](C(C)(C)C)N(S(=O)(=O)c2ccc(C)cc2)[C@H]1c1cccc2ccccc12	-1.35	-0.15	-1.62	-0.205	-2.97	3.37	0.348 (inactive)	-0.919	-0.541	0.828 (inactive)
CCCCCCCCCCC(O)C1C=CC2C(=O)N(c3ccccc3)C(=O)C2N1Nc1ccc(C#N)cc1 (stereo not given)	-2.09	0.0958	-4.9	-3.73	-4.13	-3.28	-0.15 (inactive)	-0.939	-0.469	-0.186 (inactive)
COC(=O)[C@@]1(Cc2ccc(F)cc2)[C@H]2c3cc(C(=O)N(C)C)n(CCc4ccc(OC)c(Br)c4)c3C[C@H]2CN1C(=O)c1ccccc1	-2.25	0.0834	-1.42	-3.29	-4.63	-1.68	-0.662 (inactive)	-0.812	-2.89	-2.93 (inactive)
C=CCNC(=O)[C@@H]1[C@H]2C(=O)O[C@H](c3ccccc3)[C@H](c3ccccc3)N2[C@H](c2ccccc2OCCO)[C@@]12C(=O)Nc1ccc(C#CCC(C(=O)OC)C(=O)OC)cc12	-0.423	-0.695	-0.852	-3.28	-4.17	-1.4	2.37 (inactive)	-0.941	-1.96	-1.3 (inactive)
COC(=O)[C@@]1(Cc2ccc(F)cc2)[C@H]2c3cc(C(=O)N(C)C)n(Cc4ccc(OC(F)(F)F)cc4)c3C[C@H]2CN1C(=O)c1ccccc1	-0.524	-0.859	-0.51	-0.225	0.218	-0.0759	-0.392 (inactive)	-0.0137	-0.276	-0.914 (inactive)
